Laboratory results taken from PubChem BioAssay (NCATS).
Several values for one entry are separate records, joined by “and”; a condition that tells them apart may be missing. Equal entries are not always repeated. Inconclusive results are not listed. A number with no mark means an inactive call. Activity calls are given as the source filed them. Unless noted, the call rests on the fitted dose curve; in most records, active means well fitted curve in the direction sought with a large enough effect; inconclusive means small, poorly fitted or top-dose-only effect, or another doubt; inactive means no such curve, though single readings can be large; an effect the other way counts as inactive or inconclusive.

assay: Counterscreen qHTS for small molecule stabilizers of the endoplasmic reticulum resident proteome: GLuc-NoTag assay (AID 1508627); conditions: Gaussia luciferase NoTag secretion counterscreen, luminescence, thapsigargin 100 nM for final 4 h; series mostly up to 76.4 µM; activity change, negative = inhibition: at the top concentration; further: potency means the concentration at half of the fitted maximal effect;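 on activity change, negative = inhibition: SH-SY5Y cells given compound then 100 nM thapsigargin to empty ER calcium; 0% = thapsigargin alone and -100% = DMSO vehicle control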
Summary of the method: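 Counterscreen line: SH-SY5Y-GLuc-NoTag cells, treated with compound 19 hr before a 4 hr, 100 nM thapsigargin calcium depletion. Secreted Gaussia luciferase in the medium was measured by luminescence after coelenterazine was added (0.07x final), with cells unlysed.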

SMILES	activity change, negative = inhibition	Potency
OC(c1ccccc1)(c1ccccc1)C1CCNCC1	-11.1%	–
NC(=O)OCCCc1ccccc1	0.639%	–
c1cc2c(c(N3CCNCC3)c1)OCCO2	–	inactive
NC1(c2ccccc2)CCCCC1	-25.2% [at 157 µM]	–
C[C@@H]1C[C@@H]([C@H](O)CC2CC(=O)NC(=O)C2)C(=O)[C@@H](C)C1	–	1.58 µM (active) and 1.12 µM (active)

assay: Cell Viability qHTS for small molecule stabilizers of the endoplasmic reticulum resident proteome (AID 1508629); conditions: cell viability counter-screen, 100 nM thapsigargin for final 4 h;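 further: human SH-SY5Y neuroblastoma cells carrying the GLuc-SERCaMP reporter; compound exposure about 46 h in total before the viability read; on the % scale 0 is the no-effect control and ±100 the full control effect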

SMILES	max response [%]
OC(c1ccccc1)(c1ccccc1)C1CCNCC1	-6.14
NC(=O)OCCCc1ccccc1	1.15
c1cc2c(c(N3CCNCC3)c1)OCCO2	5.26

assay: Primary qHTS for small molecule stabilizers of the endoplasmic reticulum resident proteome: Secreted ER Calcium Modulated Protein (SERCaMP) assay (AID 1508630); conditions: SH-SY5Y GLuc-SERCaMP (Gaussia luciferase released on ER calcium loss) secretion, thapsigargin, luminescence; series mostly up to 38.4 µM; activity change, negative = inhibition: at the top concentration; further: on the % scale 0 is the no-effect control and ±100 the full control effect
Summary of the method: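 The SH-SY5Y reporter protocol was run at 3 concentrations up to 38.3 uM (primary) or 11 concentrations (follow-up): 16 h compound, 100 nM thapsigargin for 4 h, then extracellular luciferase luminescence.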

SMILES	activity change, negative = inhibition	outcome
C[C@]12CC[C@H](O)CC1=CC[C@@H]1[C@@H]2CC[C@]2(C)C(=O)CC[C@@H]12	-18.4%	–
CC(C)(C)OC(=O)c1ncn2c1[C@@H]1CCCN1C(=O)c1c(Br)cccc1-2	-17.8%	–
COC(=O)C1=CCCN(C)C1	–	inactive
CCC(=O)O[C@H]1CC[C@H]2[C@@H]3CCC4=CC(=O)CC[C@]4(C)[C@H]3CC[C@]12C	0.716%	–
COc1ccc(C(=O)N2CCCC2=O)cc1	–	inactive
C#C[C@]1(O)C=C[C@H]2[C@@H]3CCC4=CC(=O)CC[C@@H]4[C@H]3CC[C@@]21CC	-2.11%	–
O=C(CCl)c1ccc(Cl)cc1Cl	45.2%	–
Nc1ccc(N)cc1	-34.8%	–
C=CCOC(Cn1ccnc1)c1ccc(Cl)cc1Cl (stereo not drawn)	-29.8%	–
Cc1nnc2n1-c1sc(CCc3ccc(CC(C)C)cc3)cc1C(c1ccccc1Cl)=NC2C (stereo not drawn)	-25.9%	–
C[N+]1(C)[C@@H]2CC[C@H]1CC(OC(=O)C(CO)c1ccccc1)C2 (stereo partly drawn)	10.3%	–
CCc1cc(OC)c(C[C@H](C)N)cc1OC	-16.3% [at 76.3 µM]	–
C[C@]12CC[C@H]3[C@@H](CCC4=CC(=O)CC[C@@H]43)[C@@H]1CC[C@@H]2O	-4.33%	–
CCC(OC(C)=O)C(CC(C)NC)(c1ccccc1)c1ccccc1 (stereo not drawn)	255% [at 76.3 µM]	–
Oc1c(Br)cc(Br)cc1Br	0.153%	–
COc1ccc2[nH]cc(CCN(C(C)C)C(C)C)c2c1	7.94% [at 76.3 µM]	–
CCOC(=O)C(c1c(O)c2ccccc2oc1=O)c1c(O)c2ccccc2oc1=O	12%	–
C[C@@H]1CN(C2CCC(C#N)(c3ccc(F)cc3)CC2)CC[C@]1(C(=O)O)c1ccccc1 (stereo partly drawn)	-22.4%	–
C=CCN1CC[C@]23CCCC[C@H]2[C@H]1Cc1ccc(O)cc13	-24.1%	–
O=C(O)c1nn(Cc2ccc(Cl)cc2Cl)c2ccccc12	–	inactive
CC(=O)OC1(c2ccccc2)CCN(CCc2ccccc2)CC1	-25.4% [at 76.3 µM]	–
COc1cc(CC(C)N)c(OC)cc1Br (stereo not drawn)	66.1% [at 76.3 µM]	–
N#Cc1nn(-c2c(Cl)cc(C(F)(F)F)cc2Cl)c(N)c1S(=O)C(F)(F)F (stereo not drawn)	–	inactive
CC[C@]1(O)CC[C@H]2[C@@H]3CCC4=CCCC[C@@H]4[C@H]3CC[C@@]21C	7.81%	–
COCC(=O)N(c1c(C)cccc1C)C(C)C(=O)OC (stereo not drawn)	-29.9%	–

assay: A High-Content qHTS Against Drug Library for the Identification of Small Molecules that Inhibit DYT1 Early Onset Primary Dystonia-Associated Cell Pathology (AID 1645839; calls by dose curve); conditions: HEK293 Flp-In EGFP-delE TorsinA, punctate imaging, 48 h; series mostly up to 46.1 µM; % pathology change, negative = correction: at the top concentration
Summary of the method: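 High-content imaging quantified EGFP-TorsinA mislocalization in HEK293-derived cells inducibly expressing DYT1 mutant torsinA, after 48 h exposure to compound given together with tetracycline induction. Cell count served as a toxicity channel alongside %pathology.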

SMILES	% pathology change, negative = correction
C[C@]12CC[C@H](O)CC1=CC[C@@H]1[C@@H]2CC[C@]2(C)C(=O)CC[C@@H]12	-22.2%
CC(C)(C)OC(=O)c1ncn2c1[C@@H]1CCCN1C(=O)c1c(Br)cccc1-2	1.61%
OC(c1ccccc1)(c1ccccc1)C1CCNCC1	-19.4%
COC(=O)C1=CCCN(C)C1	-5.62%
COc1ccc(C(=O)N2CCCC2=O)cc1	-2.18%
C#C[C@]1(O)C=C[C@H]2[C@@H]3CCC4=CC(=O)CC[C@@H]4[C@H]3CC[C@@]21CC	-29.9%
C[N+]1(C)[C@@H]2CC[C@H]1CC(OC(=O)C(CO)c1ccccc1)C2 (stereo partly drawn)	16.8%
CCc1cc(OC)c(C[C@H](C)N)cc1OC	-12.1% [at 104 µM]
C[C@]12CC[C@H]3[C@@H](CCC4=CC(=O)CC[C@@H]43)[C@@H]1CC[C@@H]2O	0.321%
NC(=O)OCCCc1ccccc1	-9.7%
Oc1c(Br)cc(Br)cc1Br	-4.37%
COc1ccc2[nH]cc(CCN(C(C)C)C(C)C)c2c1	-0.203% [at 104 µM]
CCOC(=O)C(c1c(O)c2ccccc2oc1=O)c1c(O)c2ccccc2oc1=O	-18.9%
c1cc2c(c(N3CCNCC3)c1)OCCO2	15.8%
C[C@@H]1CN(C2CCC(C#N)(c3ccc(F)cc3)CC2)CC[C@]1(C(=O)O)c1ccccc1 (stereo partly drawn)	-41.4%
C=CCN1CC[C@]23CCCC[C@H]2[C@H]1Cc1ccc(O)cc13	5.74%
NC1(c2ccccc2)CCCCC1	2.53% [at 91.7 µM]
O=C(O)c1nn(Cc2ccc(Cl)cc2Cl)c2ccccc12	-0.859%
N#Cc1nn(-c2c(Cl)cc(C(F)(F)F)cc2Cl)c(N)c1S(=O)C(F)(F)F (stereo not drawn)	3.25%
COCC(=O)N(c1c(C)cccc1C)C(C)C(=O)OC (stereo not drawn)	-5.13%
